Source: PubChem BioAssay
ST2 IL33 inh: inhibitors of human ST2 (IL1RL1) binding to IL-33. inhibition, % for hits at 17 µM. Q01638. actives 2.3% (n = 78,000). AlphaLISA ST2-Fc/biotin-IL-33 interaction, 1 h. AID 1259354; in the data active = inhibition above about 30%
Target sequence (Q01638 whole entry, looked up): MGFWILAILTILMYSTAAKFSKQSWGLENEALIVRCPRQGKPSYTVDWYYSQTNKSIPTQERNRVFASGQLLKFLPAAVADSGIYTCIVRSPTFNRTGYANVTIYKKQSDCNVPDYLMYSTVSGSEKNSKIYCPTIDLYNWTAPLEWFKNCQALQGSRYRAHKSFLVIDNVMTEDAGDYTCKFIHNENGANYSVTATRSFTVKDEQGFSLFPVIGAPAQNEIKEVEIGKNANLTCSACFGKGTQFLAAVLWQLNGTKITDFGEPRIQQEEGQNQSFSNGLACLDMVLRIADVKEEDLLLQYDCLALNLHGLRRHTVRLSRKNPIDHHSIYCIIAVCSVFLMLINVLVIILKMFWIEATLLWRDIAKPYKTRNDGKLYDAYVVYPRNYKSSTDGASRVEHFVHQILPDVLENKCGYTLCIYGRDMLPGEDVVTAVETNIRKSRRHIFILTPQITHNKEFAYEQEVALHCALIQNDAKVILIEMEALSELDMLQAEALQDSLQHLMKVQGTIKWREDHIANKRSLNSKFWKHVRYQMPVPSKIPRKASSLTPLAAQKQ
Numbers without * were called inactive; i = inactive. The full list was thinned out, with hits kept by preference.

SMILES	ST2 IL33 inh
Brc1ccc(CN2CCN(c3ccccc3)CC2)cc1	32%*
COc1cccc(CN2CCN(c3ccc(F)cc3)CC2)c1OC	i
O=C([C@H]1CN2CC[C@H]1C[C@@H]2Cn1cc(CC2CCCCC2)nn1)N1CCOCC1	i
COc1ccc(CN2CCN(c3ccc(OC)cc3)CC2)cc1	32%*
c1ccc([C@@H]2CN(Cc3cccc4nonc34)[C@@H]3C4CCN(CC4)[C@@H]32)cc1	i
O=c1c(-c2cccc(C(F)(F)F)c2)ccc2n1C[C@H]1C[C@@H]2CN(S(=O)(=O)c2cccs2)C1	i
Cc1ccc(-n2c(C)nc3ccc(I)cc3c2=O)c([N+](=O)[O-])c1	i
CC[C@H]1CN2CC[C@H]1C[C@@H]2CNS(=O)(=O)c1cccc(C#N)c1	i
COc1cc(CN2CCN(C)CC2)c([N+](=O)[O-])cc1OC	i
CN1CCN(Cc2ccc(Cl)c(Cl)c2)CC1	i
Cc1ccc(S(=O)(=O)NC[C@H]2C[C@@H]3CCN2C[C@@H]3CN2CCN(c3ccccc3)CC2)cc1	33%*
COc1ccccc1CN1CCN(c2cc(C)ccc2C)CC1	i
COc1cc(OC)c(CN2CCN(C)CC2)cc1Br	i
CC(=O)NCCNC(=O)[C@H]1CN2CC[C@H]1C[C@@H]2Cn1cc(COc2ccccc2)nn1	i
COc1ccc(CN2CCN(Cc3ccccc3)CC2)c(C)c1C	34%*
O=c1c2ccccc2nc(Cc2ccccc2)n1-c1ccccc1	i
CCN(CCNc1ccc([N+](=O)[O-])c2cccnc12)S(=O)(=O)c1ccccc1	i
CN(C)Cc1ccccc1-c1ccc2n(c1=O)C[C@H]1C[C@@H]2CN(C(=O)CCC(=O)O)C1	i
Cc1cc(C=O)c(C)n1C1CCCCC1	30%*
C=C[C@H]1CN2CC[C@H]1C[C@@H]2CNC(=S)NCCN1CCOCC1	i
COc1ccc(N2CCN(Cc3ccc(Cl)cc3)CC2)cc1	44%*
C#CC(C)(C)N1CC[C@@H](O)[C@@H]2CCC[C@@H]21	i
CCN1CCN(Cc2ccccc2C)CC1	i
CN(C)c1ccc(NC(=S)NC[C@H]2C[C@@H]3CCN2C[C@@H]3CN2CCN(c3ccccc3)CC2)cc1	i
CCN1CCN(Cc2ccc(OC)c(OC)c2)CC1	i
SMILES	ST2 IL33 inh
O=C(NC1CCCCCCC1)c1cn(CC2CCCO2)cc(C(=O)N2CCc3ccccc3C2)c1=O (stereo not given)	i
Cc1cc(C)n2ncc(CN(C)C(C)Cc3ccccn3)c2n1 (stereo not given)	i
O=C(Nc1ccc(Br)cc1C(=O)c1ccccc1)c1cccs1	i
O=C(c1ccccc1)N1C[C@@H]2C[C@H](C1)c1ccc(-c3cccc(C(F)(F)F)c3)c(=O)n1C2	i
CCOC(=O)c1c(C)n(C2CCCCC2)c2ccc(O)cc12	i
COc1ccc(N2CCN(Cc3cccc(Br)c3)CC2)cc1	44%*
O=C(O)CCCC(=O)N1C[C@@H]2C[C@H](C1)c1ccc(NC(=O)Nc3ccccc3)c(=O)n1C2	i
CN(C)C(=O)[C@H]1CN2CC[C@H]1C[C@@H]2Cn1cc(-c2ccc(C(C)(C)C)cc2)nn1	i
O=[N+]([O-])c1cc(F)c(N2CCCCC2)cc1Br	42%*
COc1ccc(-c2cc([C@H]3CN4CC[C@H]3C[C@@H]4CNC(=O)NCc3ccccc3)n(C)n2)cc1	i
COc1ccc(N2CCN(Cc3cccc([N+](=O)[O-])c3)CC2)cc1	i
COc1ccc(-c2cc([C@H]3CN4CC[C@H]3C[C@@H]4CNC(=O)CCCC(=O)O)n(C)n2)cc1OC	i
CC(=O)c1ccc(N2CCN(Cc3ccc(C)cc3)CC2)cc1	i
CCOC(=O)c1nc2ccccc2c(=O)n1-c1cc(Cl)c(OC)cc1OC	i
C#C[C@H]1CN2CC[C@H]1C[C@@H]2CNC(=O)c1ccc(C(F)(F)F)cc1	i
COc1ccc(N2CCN(Cc3ccc(C)cc3)CC2)cc1	33%*
COc1ccccc1N1CCN(Cc2ccc(F)cc2)CC1	i
O=C(CN1CCCCC1)c1ccc2cc[nH]c2c1	i
Clc1ccc(CN2CCN(c3ccccc3)CC2)cc1Cl	i
Cc1cccc(N2CCN(Cc3ccc(F)cc3)CC2)c1C	i
COc1ccc([C@@H]2CN(c3noc(C)n3)[C@@H]3C4CCN(CC4)[C@@H]32)cc1	i
O=S(=O)(NC[C@H]1C[C@@H]2CCN1C[C@@H]2CN1CCN(c2ccccc2)CC1)c1ccccc1	i
O=[N+]([O-])c1ccc(O)cc1CN1CCN(Cc2ccccc2)CC1	i
CN(C)Cc1ccccc1-c1ccc2n(c1=O)C[C@H]1C[C@@H]2CN(Cc2ccc(F)cc2)C1	i
Fc1ccc(CN2CCN(c3cccc(Cl)c3)CC2)c(F)c1	i
SMILES	ST2 IL33 inh
Cc1nc(C)n(CCCNC(C)Cc2ccccc2F)n1 (stereo not given)	i
CN1CCN(Cc2ccc(Cl)cc2Cl)CC1	i
C#C[C@H]1CN2CC[C@H]1C[C@@H]2CNS(=O)(=O)c1ccccc1	i
O=S(=O)(NC[C@H]1C[C@@H]2CCN1C[C@@H]2CN1CCN(c2ccc(F)cc2)CC1)c1ccccc1	i
CC1CCN(c2cc(Br)c([N+](=O)[O-])cc2F)CC1	45%*
CCOC(=O)c1c(C)n(C2CCCCC2)c2ccc(OC(C)=O)cc12	i
Cc1ccccc1N1C(=O)CC(=O)NC1=O	i
CCOc1ccc(CN2CCN(c3ccc(OC)cc3)CC2)cc1	34%*
C=C[C@H]1CN2CC[C@H]1C[C@@H]2[C@@H](O)c1ccnc2ccc(OC)cc12	i
